{"source": "the supplement of paper PMC12282887", "test_in_all_cases": "promoter activity interaction Z-score (Lux/OD deviation from empty-vector control); higher = stronger promoter induction by the compound", "key": {"[1]": {"system": "E. coli BW25113 acrABp lux reporter", "summary_of_the_method": "(§1)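 Wild-type E. coli BW25113 and three single-gene deletion strains, each carrying a low-copy luxCDABE promoter reporter, were grown at 37°C in 40 µl LB Lennox per well of a 384-well plate. Every compound was applied at four 1:2 dilutions in biological duplicates, and OD600 and luminescence were read every 30 min for 12 h. Integration covered 0–8 h for wild type and 1–9 h for deletion strains, and wells under 10% of the median growth value were removed. Scores are Z-transformed residuals of growth-normalised luminescence fitted against a control.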"}, "[2]": {"system": "E. coli BW25113 micFp lux reporter", "summary_of_the_method": "as §1"}, "[3]": {"system": "E. coli BW25113 ompFp lux reporter", "summary_of_the_method": "as §1"}, "[4]": {"system": "E. coli BW25113 robp lux reporter", "summary_of_the_method": "as §1"}, "[5]": {"system": "E. coli BW25113 soxSp lux reporter", "summary_of_the_method": "as §1"}, "[6]": {"system": "E. coli BW25113 tolCp lux reporter", "summary_of_the_method": "as §1"}, "[7]": {"details": "0.073 µg/ml, genetic background: wild type"}, "[8]": {"details": "0.073 µg/ml, genetic background: ΔmarA"}, "[9]": {"details": "0.073 µg/ml, genetic background: Δrob"}, "[10]": {"details": "0.073 µg/ml, genetic background: ΔsoxS"}, "[11]": {"details": "0.15 µg/ml, genetic background: wild type"}, "[12]": {"details": "0.15 µg/ml, genetic background: ΔmarA"}, "[13]": {"details": "0.15 µg/ml, genetic background: Δrob"}, "[14]": {"details": "0.15 µg/ml, genetic background: ΔsoxS"}, "[15]": {"details": "0.29 µg/ml, genetic background: wild type"}, "[16]": {"details": "0.29 µg/ml, genetic background: ΔmarA"}, "[17]": {"details": "0.29 µg/ml, genetic background: Δrob"}, "[18]": {"details": "0.29 µg/ml, genetic background: ΔsoxS"}, "[19]": {"details": "0.58 µg/ml, genetic background: wild type"}, "[20]": {"details": "0.58 µg/ml, genetic background: ΔmarA"}, "[21]": {"details": "0.58 µg/ml, genetic background: Δrob"}, "[22]": {"details": "0.58 µg/ml, genetic background: ΔsoxS"}}, "note": "± gives the standard deviation of the averaged measurements.", "data": [{"smiles": "COc1cc(Cc2cnc(N)nc2N)cc(OC)c1OC", "note": "[Trimethoprim]", "values": [{"measurement": "promoter activity interaction Z-score", "setting": "[1]; [7]", "result": "0.0131 ± 0.34"}, {"measurement": "promoter activity interaction Z-score", "setting": "[1]; [8]", "result": "-0.307 ± 0.0077"}, {"measurement": "promoter activity interaction Z-score", "setting": "[1]; [9]", "result": "-0.0611 ± 0.045"}, {"measurement": "promoter activity interaction Z-score", "setting": "[1]; [10]", "result": "-0.429 ± 0.0073"}, {"measurement": "promoter activity interaction Z-score", "setting": "[1]; [11]", "result": "0.297 ± 0.54"}, {"measurement": "promoter activity interaction Z-score", "setting": "[1]; [12]", "result": "1.43 ± 0.76"}, {"measurement": "promoter activity interaction Z-score", "setting": "[1]; [13]", "result": "0.162 ± 0.041"}, {"measurement": "promoter activity interaction Z-score", "setting": "[1]; [14]", "result": "-0.000323 ± 0.14"}, {"measurement": "promoter activity interaction Z-score", "setting": "[1]; [15]", "result": "0.6 ± 0.73"}, {"measurement": "promoter activity interaction Z-score", "setting": "[1]; [16]", "result": "-0.763 ± 0.81"}, {"measurement": "promoter activity interaction Z-score", "setting": "[1]; [17]", "result": "0.526 ± 0.19"}, {"measurement": "promoter activity interaction Z-score", "setting": "[1]; [18]", "result": "0.701 ± 0.81"}, {"measurement": "promoter activity interaction Z-score", "setting": "[1]; [19]", "result": "0.577 ± 0.46"}, {"measurement": "promoter activity interaction Z-score", "setting": "[1]; [20]", "result": "-0.476 ± 0.038"}, {"measurement": "promoter activity interaction Z-score", "setting": "[1]; [21]", "result": "1.39 ± 0.35"}, {"measurement": "promoter activity interaction Z-score", "setting": "[1]; [22]", "result": "0.448 ± 0.78"}, {"measurement": "promoter activity interaction Z-score", "setting": "[2]; [7]", "result": "0.711 ± 0.12"}, {"measurement": "promoter activity interaction Z-score", "setting": "[2]; [8]", "result": "0.728 ± 0.027"}, {"measurement": "promoter activity interaction Z-score", "setting": "[2]; [9]", "result": "0.665 ± 0.28"}, {"measurement": "promoter activity interaction Z-score", "setting": "[2]; [10]", "result": "0.533 ± 0.23"}, {"measurement": "promoter activity interaction Z-score", "setting": "[2]; [11]", "result": "1.86 ± 0.14"}, {"measurement": "promoter activity interaction Z-score", "setting": "[2]; [12]", "result": "1.1 ± 0.14"}, {"measurement": "promoter activity interaction Z-score", "setting": "[2]; [13]", "result": "1.29 ± 0.44"}, {"measurement": "promoter activity interaction Z-score", "setting": "[2]; [14]", "result": "0.842 ± 0.36"}, {"measurement": "promoter activity interaction Z-score", "setting": "[2]; [15]", "result": "2.75 ± 0.96"}, {"measurement": "promoter activity interaction Z-score", "setting": "[2]; [16]", "result": "1.9 ± 0.074"}, {"measurement": "promoter activity interaction Z-score", "setting": "[2]; [17]", "result": "2.28 ± 0.79"}, {"measurement": "promoter activity interaction Z-score", "setting": "[2]; [18]", "result": "1.33 ± 0.41"}, {"measurement": "promoter activity interaction Z-score", "setting": "[2]; [19]", "result": "0.997 ± 0.95"}, {"measurement": "promoter activity interaction Z-score", "setting": "[2]; [20]", "result": "0.388 ± 0.61"}, {"measurement": "promoter activity interaction Z-score", "setting": "[2]; [21]", "result": "1.15 ± 0.38"}, {"measurement": "promoter activity interaction Z-score", "setting": "[2]; [22]", "result": "0.825 ± 0.16"}, {"measurement": "promoter activity interaction Z-score", "setting": "[3]; [7]", "result": "-0.322 ± 0.3"}, {"measurement": "promoter activity interaction Z-score", "setting": "[3]; [8]", "result": "-1.17 ± 0.5"}, {"measurement": "promoter activity interaction Z-score", "setting": "[3]; [9]", "result": "-0.297 ± 0.54"}, {"measurement": "promoter activity interaction Z-score", "setting": "[3]; [10]", "result": "-0.129 ± 0.65"}, {"measurement": "promoter activity interaction Z-score", "setting": "[3]; [11]", "result": "0.109 ± 0.39"}, {"measurement": "promoter activity interaction Z-score", "setting": "[3]; [12]", "result": "-0.477 ± 0.78"}, {"measurement": "promoter activity interaction Z-score", "setting": "[3]; [13]", "result": "0.244 ± 0.7"}, {"measurement": "promoter activity interaction Z-score", "setting": "[3]; [14]", "result": "0.51 ± 0.81"}, {"measurement": "promoter activity interaction Z-score", "setting": "[3]; [15]", "result": "0.0831 ± 0.67"}, {"measurement": "promoter activity interaction Z-score", "setting": "[3]; [16]", "result": "-1.9 ± 0.61"}, {"measurement": "promoter activity interaction Z-score", "setting": "[3]; [17]", "result": "-0.0302 ± 1"}, {"measurement": "promoter activity interaction Z-score", "setting": "[3]; [18]", "result": "0.395 ± 1.3"}, {"measurement": "promoter activity interaction Z-score", "setting": "[3]; [19]", "result": "-0.896 ± 0.32"}, {"measurement": "promoter activity interaction Z-score", "setting": "[3]; [20]", "result": "-0.897 ± 0.46"}, {"measurement": "promoter activity interaction Z-score", "setting": "[3]; [21]", "result": "0.0886 ± 0.83"}, {"measurement": "promoter activity interaction Z-score", "setting": "[3]; [22]", "result": "-1.15 ± 0.39"}, {"measurement": "promoter activity interaction Z-score", "setting": "[4]; [7]", "result": "0.791 ± 0.3"}, {"measurement": "promoter activity interaction Z-score", "setting": "[4]; [8]", "result": "0.875 ± 0.23"}, {"measurement": "promoter activity interaction Z-score", "setting": "[4]; [9]", "result": "2.11 ± 0.058"}, {"measurement": "promoter activity interaction Z-score", "setting": "[4]; [10]", "result": "0.238 ± 1.1"}, {"measurement": "promoter activity interaction Z-score", "setting": "[4]; [11]", "result": "3.64 ± 0.82"}, {"measurement": "promoter activity interaction Z-score", "setting": "[4]; [12]", "result": "3.37 ± 0.44"}, {"measurement": "promoter activity interaction Z-score", "setting": "[4]; [13]", "result": "4.81 ± 0.7"}, {"measurement": "promoter activity interaction Z-score", "setting": "[4]; [14]", "result": "2.16 ± 0.27"}, {"measurement": "promoter activity interaction Z-score", "setting": "[4]; [15]", "result": "7.43 ± 2.3"}, {"measurement": "promoter activity interaction Z-score", "setting": "[4]; [16]", "result": "5.16 ± 0.16"}, {"measurement": "promoter activity interaction Z-score", "setting": "[4]; [17]", "result": "8.88 ± 0.31"}, {"measurement": "promoter activity interaction Z-score", "setting": "[4]; [18]", "result": "5.55 ± 0.44"}, {"measurement": "promoter activity interaction Z-score", "setting": "[4]; [19]", "result": "3.89 ± 0.063"}, {"measurement": "promoter activity interaction Z-score", "setting": "[4]; [20]", "result": "4.6 ± 5.3"}, {"measurement": "promoter activity interaction Z-score", "setting": "[4]; [21]", "result": "3.21 ± 0.23"}, {"measurement": "promoter activity interaction Z-score", "setting": "[4]; [22]", "result": "2.01 ± 1.6"}, {"measurement": "promoter activity interaction Z-score", "setting": "[5]; [7]", "result": "-0.0844 ± 0.22"}, {"measurement": "promoter activity interaction Z-score", "setting": "[5]; [8]", "result": "0.118 ± 0.2"}, {"measurement": "promoter activity interaction Z-score", "setting": "[5]; [9]", "result": "0.163 ± 0.18"}, {"measurement": "promoter activity interaction Z-score", "setting": "[5]; [10]", "result": "-0.116 ± 0.24"}, {"measurement": "promoter activity interaction Z-score", "setting": "[5]; [11]", "result": "0.261 ± 0.11"}, {"measurement": "promoter activity interaction Z-score", "setting": "[5]; [12]", "result": "0.204 ± 0.1"}, {"measurement": "promoter activity interaction Z-score", "setting": "[5]; [13]", "result": "0.486 ± 0.39"}, {"measurement": "promoter activity interaction Z-score", "setting": "[5]; [14]", "result": "0.169 ± 0.29"}, {"measurement": "promoter activity interaction Z-score", "setting": "[5]; [15]", "result": "0.521 ± 0.032"}, {"measurement": "promoter activity interaction Z-score", "setting": "[5]; [16]", "result": "0.796 ± 0.022"}, {"measurement": "promoter activity interaction Z-score", "setting": "[5]; [17]", "result": "0.986 ± 0.72"}, {"measurement": "promoter activity interaction Z-score", "setting": "[5]; [18]", "result": "0.663 ± 0.23"}, {"measurement": "promoter activity interaction Z-score", "setting": "[5]; [19]", "result": "1.34 ± 0.14"}, {"measurement": "promoter activity interaction Z-score", "setting": "[5]; [20]", "result": "2.96 ± 0.38"}, {"measurement": "promoter activity interaction Z-score", "setting": "[5]; [21]", "result": "2.69 ± 1.1"}, {"measurement": "promoter activity interaction Z-score", "setting": "[5]; [22]", "result": "-0.0409 ± 0.74"}, {"measurement": "promoter activity interaction Z-score", "setting": "[6]; [7]", "result": "0.67 ± 0.48"}, {"measurement": "promoter activity interaction Z-score", "setting": "[6]; [8]", "result": "-0.632 ± 0.36"}, {"measurement": "promoter activity interaction Z-score", "setting": "[6]; [9]", "result": "-0.116 ± 0.95"}, {"measurement": "promoter activity interaction Z-score", "setting": "[6]; [10]", "result": "-0.559 ± 0.21"}, {"measurement": "promoter activity interaction Z-score", "setting": "[6]; [11]", "result": "0.553 ± 0.46"}, {"measurement": "promoter activity interaction Z-score", "setting": "[6]; [12]", "result": "-0.336 ± 0.28"}, {"measurement": "promoter activity interaction Z-score", "setting": "[6]; [13]", "result": "0.749 ± 0.87"}, {"measurement": "promoter activity interaction Z-score", "setting": "[6]; [14]", "result": "2.3 ± 2.1"}, {"measurement": "promoter activity interaction Z-score", "setting": "[6]; [15]", "result": "1.84 ± 0.19"}, {"measurement": "promoter activity interaction Z-score", "setting": "[6]; [16]", "result": "2.71 ± 0.84"}, {"measurement": "promoter activity interaction Z-score", "setting": "[6]; [17]", "result": "1.92 ± 0.38"}, {"measurement": "promoter activity interaction Z-score", "setting": "[6]; [18]", "result": "2.4 ± 1.6"}, {"measurement": "promoter activity interaction Z-score", "setting": "[6]; [19]", "result": "1.85 ± 0.094"}, {"measurement": "promoter activity interaction Z-score", "setting": "[6]; [20]", "result": "0.798 ± 2"}, {"measurement": "promoter activity interaction Z-score", "setting": "[6]; [21]", "result": "1.4 ± 0.83"}, {"measurement": "promoter activity interaction Z-score", "setting": "[6]; [22]", "result": "0.494 ± 0.71"}]}]}
